KKLEB tox = cytotoxicity in KKLEB CF airway cells, primary screen, cytotoxicity control for CF NF-kB inhibitor project, cell-based, uHTS, fluorescence assay plates; KKLEB CF airway cells viability, ATPlite luminescence, overnight; stronger effect = lower value; cells stimulated with P. aeruginosa culture filtrate; activity change (cytotoxicity), % at 5 µM; 0.36% of 360,000 active; AID 602141, 2011;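 active means corrected activity change at or below -50% at 5 µM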
TRPM1 prom inh = inhibitors of MITF-dependent TRPM1 promoter reporter, primary screen, cell-based, SK-MEL-5, single point, luciferase; SK-MEL-5 TRPM1 promoter luciferase, 24 h; 0.83% of 330,000 active; AID 488899, 2010; inhibition, % at 12.5 µM;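 active means mean inhibition across replicates of 60% or more, whatever share of single replicates reaches that level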
EBV LMP1 NFkB = EBV LMP1-driven NF-kappaB luciferase reporter inhibitors, primary screen, cell-based, luminescence, single point; LMP1-induced NF-kappaB luciferase reporter cells; inhibition, % at 12.5 µM; 0.69% of 350,000 active; AID 504558, 2011; in the data active means inhibition above about 41%
Peg3 prom inh = Peg3 promoter-driven luciferase inhibitors, primary screen, cell-based, HeLa, luciferase luminescence; HeLa PEG-Prom luciferase reporter, overnight; inhibition, % at 20 µM; 1.7% of 360,000 active;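 active means inhibition of at least 50% at 20 µM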
CF NFkB block = inhibitors of PAF-induced NF-kB signaling, primary screen, cell-based, GFP fluorescence, uHTS | KKLEB NF-kB-GFP reporter, GFP fluorescence overnight | inhibition, % at 5 µM | 0.86% of 360,000 active;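 active means at least 50% inhibition at 5 µM, scaled per plate between neutral and stimulator controls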;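 further: PAF is a Pseudomonas aeruginosa culture filtrate used as stimulus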
Shn3 3UTR inh = reduction of Shn3 3'UTR firefly luciferase signal, primary screen, Schnurri-3 inhibitor project, cell-based, Clone20 osteoblasts, set 2. Clone20 osteoblast Shn3 3'UTR firefly luciferase, 24 h. inhibition, % at 12.5 µM. 0.52% of 360,000 active;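 active means mean inhibition of at least 75% with every replicate also reaching 75%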
Each line names hits and unclear results; the compound was inactive in the other large screens. Sampled rows, rich in hits. Any-hit rate of the full collection: about 2.9%.

Cc1nn(C)c(C)c1/C=C(\C#N)S(=O)(=O)c1ccc(F)cc1	none (no result: TRPM1 prom inh)
C[C@@H]1CCCCO[C@@H](CN(C)C(=O)CCC(F)(F)F)[C@@H](C)CN([C@H](C)CO)C(=O)c2cc(N(C)C)ccc2O1	none (no result: TRPM1 prom inh)
O=C(N/N=C/c1c[nH]c2ccccc12)c1[nH]c2ccc(Br)cc2c1-c1ccccc1	TRPM1 prom inh inconclusive
CCc1cccc(NC(=O)CSC2=NS(=O)(=O)c3ccccc32)c1	Peg3 prom inh 68.2
OCCN1CCN(CCCN2c3ccccc3Sc3ccc(C(F)(F)F)cc32)CC1	Peg3 prom inh 61.0
C[C@H]1CN([C@@H](C)CO)C(=O)c2cc(C#Cc3ccccn3)cnc2O[C@@H]1CN(C)Cc1ccccc1	none (no result: TRPM1 prom inh)
CC(=O)c1sc(NC(=O)CS(=O)(=O)c2ccc(F)cc2)nc1C	none
C[C@@H]1CN([C@H](C)CO)C(=O)CCCn2nncc2CO[C@H]1CN(C)S(=O)(=O)c1cccc(F)c1	none (no result: TRPM1 prom inh)
CCNC(=S)NNC(=O)c1ccccn1	none
COc1ccc(C2c3ccc4ccccc4c3Oc3ncn(CCN4CCOCC4)c(=N)c32)cc1OC (stereo not drawn)	none
CCCc1cc(=O)n2[nH]cc(-c3ccc(Cl)cc3)c2n1	EBV LMP1 NFkB 44.1, Peg3 prom inh 56.8
CCC/C=C/c1ccc(CN2C(C(C)C)C(=O)N(Cc3cn(CCC4OCCO4)nn3)CCS2(=O)=O)cc1 (stereo not drawn)	none (no result: TRPM1 prom inh)
COc1ccc2[nH]c3c(=O)n(/N=C/[C@H]4C(C)C=C(C)CC4C)c(=O)[nH]c3c2c1 (stereo partly drawn)	Peg3 prom inh 51
Oc1c(Cl)cc(Cl)cc1/C=N/NC(=S)NC1CC2C=CC1C2 (stereo not drawn)	KKLEB tox -72, CF NFkB block 50 (no result: Shn3 3UTR inh)
COc1ccc(OC)c(C(O)c2ncc(-c3ccc(C(F)(F)F)cc3)[nH]2)c1 (stereo not drawn)	none (no result: TRPM1 prom inh, EBV LMP1 NFkB)
O=C(NCc1ccc(F)cc1)c1cc(C2CCCN(C(=O)c3ccc4ccccc4c3)C2)on1 (stereo not drawn)	none (no result: TRPM1 prom inh, EBV LMP1 NFkB)
COc1cc(C=C2CCCC(=Cc3ccc(OCC4CO4)c(OC)c3)C2=O)ccc1OCC1CO1 (stereo not drawn)	EBV LMP1 NFkB 49, Peg3 prom inh 93, CF NFkB block 86 (no result: TRPM1 prom inh)
CCOc1ccc(NC(=O)Cn2cncc2-c2ccc([N+](=O)[O-])cc2)cc1	Peg3 prom inh 81
CC(C)(C)c1ccc(C(=O)N2CCN(Cc3ccccc3)CC2)cc1	none (no result: TRPM1 prom inh)
CCOC(=O)Cc1csc(Nc2ccc(Cl)cc2)n1	none
OC[C@H]1OC(O)[C@H](O)[C@@H](O)[C@H]1O (stereo partly drawn)	EBV LMP1 NFkB 56.3
CCCCn1c(N)c(N(C(=O)CSc2nncn2-c2ccccc2C)C2CCCC2)c(=O)[nH]c1=O	none
CCOc1ccc(S(=O)(=O)N2CCC(C(=O)NCCc3ccc(OC)c(OC)c3)CC2)cc1	none
O=C(N/N=C/c1cccc2nccnc12)c1ccccc1O	none
COC(=O)c1ccc(COc2ccccc2/C=C(\C#N)C(=O)Nc2c(C)cc(C)cc2C)cc1	Peg3 prom inh 75.0
COc1ccc(Nc2nc(OC)nc(OC)n2)cc1	none
CC1(c2ccccc2)O[C@@H]2C[C@H]3[C@@H]4CCC5=CC(=O)C=C[C@]5(C)[C@@]4(F)[C@@H](O)C[C@]3(C)[C@]2(C(=O)CO)O1 (stereo partly drawn)	CF NFkB block 72
Cc1ccc(S(=O)(=O)N2CCN(c3ncnc4sccc34)CC2)cc1C	Shn3 3UTR inh 88
CCOc1ccc2c(c1)-c1c(ssc1=S)C(C)(C)N2C(=O)c1ccco1	CF NFkB block 53
CC(C)n1ncc2c(C(=O)NCC(=O)Nc3ccccc3Br)cc(C3CC3)nc21	none
CCOc1cccc(/C=N/NC(=O)c2cc(C3CC3)[nH]n2)c1O	TRPM1 prom inh 61.4, Shn3 3UTR inh 94.5
CCN1C(=O)[C@@H]2[C@@H]3CN(S(=O)(=O)c4ccc(C)cc4)[C@@H](c4ccccc4F)[C@@H]3C(=O)C[C@@H]2C1=O	none (no result: TRPM1 prom inh, EBV LMP1 NFkB)
COc1ccc(NC(=S)NNc2ccc([N+](=O)[O-])cc2S(=O)(=O)Nc2ccc(C)cc2C)cc1	Peg3 prom inh 52
O=C(CCN1C(=O)/C(=C\c2ccccc2)SC1=S)N1CCCCC1	Peg3 prom inh 94
O=C(COC(=O)c1c(F)cccc1F)NC(=O)NCc1ccccc1	none (no result: TRPM1 prom inh)
O=C(/C=C/c1cccc([N+](=O)[O-])c1)c1ccc([N+](=O)[O-])o1	KKLEB tox -88.7, TRPM1 prom inh 98.9, Peg3 prom inh 100.2, CF NFkB block 97.0, Shn3 3UTR inh 97.4
COc1ccc(C(c2c(C)n(C)n(-c3ccccc3)c2=O)c2c(C)n(C)n(-c3ccccc3)c2=O)c(OC)c1OC	EBV LMP1 NFkB 80
CCC(=O)N1CCN(c2ccc(NC(=O)c3ccco3)cc2Cl)CC1	none
Cc1noc(C)c1S(=O)(=O)NC(=O)C1(C)CCN1C(=O)CC(c1ccccc1)c1ccccc1 (stereo not drawn)	none (no result: TRPM1 prom inh, EBV LMP1 NFkB)
Cc1ccc(-c2ccc(/C=C3\C(=O)ON=C3c3ccccc3)o2)c([N+](=O)[O-])c1	Peg3 prom inh 97, CF NFkB block 52, Shn3 3UTR inh 91
CC(OC(=O)c1ccc([N+](=O)[O-])s1)C(=O)NC1CCCCC1C (stereo not drawn)	TRPM1 prom inh 78
CC(C)NC(=O)N(C)C[C@@H]1OCc2cnnn2CCCC(=O)N([C@@H](C)CO)C[C@H]1C	none (no result: TRPM1 prom inh)
COC(=O)C1=C(C(=O)OC)[C@@H]2N(C)c3ccc(OC)cc3[C@@]23C[C@@H](C(=O)OC)N(C(=O)c2cccs2)C3=N1	CF NFkB block 54
Nc1nc(=S)c2[nH]cnc2[nH]1	TRPM1 prom inh 78, EBV LMP1 NFkB 85, Peg3 prom inh 63
CCN(CC)c1c([N+](=O)[O-])ncn1C	none
CC(=O)C12OC1CC1C3CCC4=CC(=O)CCC4(C)C3CCC12C (stereo not drawn)	none
O=C1C(Cl)=C(NCCCN2CCOCC2)C(=O)c2ccccc21	TRPM1 prom inh 98
O=C(Nc1ccc(NC(=O)c2cc3ccccc3o2)cc1)c1ccco1	Peg3 prom inh 63
CCN1CCCC1CNC(=O)c1ccc2c(c1)NC(=O)/C(=C\c1ccc(OC)c(OC)c1)S2 (stereo not drawn)	TRPM1 prom inh 87
CCC(=O)OCCNc1cc(SCCC(=O)OC)c2nonc2c1[N+](=O)[O-]	none
CCOc1ccc(OCC(O)CN2CCN(S(=O)(=O)c3cccc(C(F)(F)F)c3)CC2)cc1 (stereo not drawn)	none
CCOc1ccc(C(=O)/C=C/c2cc(OC)c(OC)c(OC)c2)cc1	Peg3 prom inh 62
CN1CCCN(Cc2ccccc2Br)CC1	none
COc1ccc(C2=Nn3c(nnc3-c3ccccc3OC)SC2)cc1OC	CF NFkB block 53
